Measurements published in PubChem BioAssay (EPA / NIEHS).
Several values for one entry are separate records, joined by “and”; a condition that tells them apart may be missing. Equal values may be shown once. Inconclusive results are not listed. The source holds several records for some structures; these can differ, active in one and inactive in another. Activity calls are given as the source filed them. Rule for the calls, unless noted: active = hit-call score of the fitted dose curve at least 0.9, where 1 is the maximum; inactive = score below 0.9.

How the values were obtained:
[1] = biological target: Glucocorticoid receptor (Homo sapiens) (UniProt P04150); assay: ATG_GR_TRANS: Attagene TRANS-FACTORIAL HepG2 Assay for human Glucocorticoid Receptor (GR) (AID 2282978; active = hit-call score of the fitted dose curve at least 0.9, where 1 is the maximum;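 note: activators score as hits since higher reporter transcript over DMSO is fitted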); conditions: HepG2 Attagene TRANS GR reporter, mRNA transcription
Sequence of Glucocorticoid receptor (Homo sapiens) (P04150 whole entry, looked up, the tested form may be a part): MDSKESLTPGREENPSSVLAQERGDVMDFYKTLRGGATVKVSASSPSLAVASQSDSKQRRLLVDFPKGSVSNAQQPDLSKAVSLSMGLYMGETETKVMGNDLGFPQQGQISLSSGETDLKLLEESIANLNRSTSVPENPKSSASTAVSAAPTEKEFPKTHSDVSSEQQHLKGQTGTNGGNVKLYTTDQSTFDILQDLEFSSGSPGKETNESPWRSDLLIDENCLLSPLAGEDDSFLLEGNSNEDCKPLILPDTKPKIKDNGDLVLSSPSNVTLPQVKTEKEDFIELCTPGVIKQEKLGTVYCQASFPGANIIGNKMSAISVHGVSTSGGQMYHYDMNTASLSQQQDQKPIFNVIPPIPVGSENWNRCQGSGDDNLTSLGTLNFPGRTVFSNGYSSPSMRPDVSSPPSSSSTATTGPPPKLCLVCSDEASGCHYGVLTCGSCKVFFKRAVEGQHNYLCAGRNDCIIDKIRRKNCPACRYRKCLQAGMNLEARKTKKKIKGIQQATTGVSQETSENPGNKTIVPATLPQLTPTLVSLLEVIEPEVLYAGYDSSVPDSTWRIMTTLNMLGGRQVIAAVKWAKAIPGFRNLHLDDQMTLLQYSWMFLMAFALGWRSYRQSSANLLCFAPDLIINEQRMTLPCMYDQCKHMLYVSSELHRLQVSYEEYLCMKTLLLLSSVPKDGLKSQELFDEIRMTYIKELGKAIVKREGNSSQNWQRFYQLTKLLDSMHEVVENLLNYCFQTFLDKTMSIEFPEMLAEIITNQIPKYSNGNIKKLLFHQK
Method in brief: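 Fluorescent capillary-electrophoresis quantitation of reporter mRNA is the readout, taken 24 h after dosing human HepG2 cells carrying transiently transfected GAL4-UAS reporter units activated by chimeric NR-GAL4 fusions; activity scored as induction over DMSO.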

[2] = biological target: Bile acid receptor (Homo sapiens) (UniProt Q96RI1); assay: ATG_FXR_TRANS: Attagene TRANS-FACTORIAL HepG2 Assay for Farnesoid X Receptor (FXR) (AID 2282979; active = hit-call score of the fitted dose curve at least 0.9, where 1 is the maximum;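 note: hits raise reporter mRNA above DMSO so AC50 marks FXR activation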); conditions: HepG2 Attagene TRANS FXR-GAL4 reporter transcription
Sequence of Bile acid receptor (Homo sapiens) (Q96RI1 whole entry, looked up, the tested form may be a part): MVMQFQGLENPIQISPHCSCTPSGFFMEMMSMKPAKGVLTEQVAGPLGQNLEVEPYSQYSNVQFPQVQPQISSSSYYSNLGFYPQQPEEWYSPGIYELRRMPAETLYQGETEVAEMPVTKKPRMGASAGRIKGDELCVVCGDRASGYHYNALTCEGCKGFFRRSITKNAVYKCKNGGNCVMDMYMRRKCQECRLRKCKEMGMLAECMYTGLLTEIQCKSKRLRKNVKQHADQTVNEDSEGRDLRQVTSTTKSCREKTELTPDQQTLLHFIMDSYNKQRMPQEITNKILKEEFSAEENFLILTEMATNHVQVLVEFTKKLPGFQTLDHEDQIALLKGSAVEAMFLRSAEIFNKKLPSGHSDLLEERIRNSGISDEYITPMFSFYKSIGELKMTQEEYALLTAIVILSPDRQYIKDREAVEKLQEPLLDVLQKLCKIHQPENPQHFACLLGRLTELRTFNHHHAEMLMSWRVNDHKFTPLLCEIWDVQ
Method in brief: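 Reporter transcripts from transfected HepG2 cells were measured 24 h after dosing, using RT-PCR with capillary electrophoresis of 6-FAM-labelled fragments. The read-out reflects activity of exogenous FXR-Gal4 chimera on GAL4-UAS units, with induction relative to DMSO.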

[3] = biological target: Oxysterols receptor LXR-alpha (Homo sapiens) (UniProt Q13133); assay: ATG_LXRa_TRANS: Attagene TRANS-FACTORIAL HepG2 Assay for human Liver X Receptor alpha (LXRa) (AID 2282980; active = hit-call score of the fitted dose curve at least 0.9, where 1 is the maximum); conditions: HepG2 Attagene TRANS reporter, LXRa transactivation
Sequence of Oxysterols receptor LXR-alpha (Homo sapiens) (Q13133 whole entry, looked up, the tested form may be a part): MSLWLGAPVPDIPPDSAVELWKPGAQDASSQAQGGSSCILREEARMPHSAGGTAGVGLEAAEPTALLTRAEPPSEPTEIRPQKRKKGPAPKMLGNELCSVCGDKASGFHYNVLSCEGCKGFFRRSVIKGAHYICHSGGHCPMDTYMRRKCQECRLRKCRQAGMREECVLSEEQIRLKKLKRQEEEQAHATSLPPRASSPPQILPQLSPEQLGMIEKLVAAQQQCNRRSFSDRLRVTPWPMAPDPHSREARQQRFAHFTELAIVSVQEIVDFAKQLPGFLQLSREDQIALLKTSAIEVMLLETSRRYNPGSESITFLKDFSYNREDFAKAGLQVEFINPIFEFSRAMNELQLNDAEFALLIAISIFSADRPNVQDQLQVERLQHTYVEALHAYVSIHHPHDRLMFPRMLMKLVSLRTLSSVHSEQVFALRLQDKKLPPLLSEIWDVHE
Method in brief: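 Chemical-induced reporter mRNA measured by RT-PCR with fluorescent labelling and capillary electrophoresis after 24 h dosing of transiently transfected HepG2 cells expressing exogenous NR-Gal4 chimeras; increases scored against DMSO baseline.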

[4] = biological target: Oxysterols receptor LXR-beta (Homo sapiens) (UniProt P55055); assay: ATG_LXRb_TRANS: Attagene TRANS-FACTORIAL HepG2 Assay for human Liver X Receptor beta (LXRb) (AID 2282981; active = hit-call score of the fitted dose curve at least 0.9, where 1 is the maximum); conditions: HepG2 Attagene TRANS GAL4-LXRb reporter, mRNA
Sequence of Oxysterols receptor LXR-beta (Homo sapiens) (P55055 whole entry, looked up, the tested form may be a part): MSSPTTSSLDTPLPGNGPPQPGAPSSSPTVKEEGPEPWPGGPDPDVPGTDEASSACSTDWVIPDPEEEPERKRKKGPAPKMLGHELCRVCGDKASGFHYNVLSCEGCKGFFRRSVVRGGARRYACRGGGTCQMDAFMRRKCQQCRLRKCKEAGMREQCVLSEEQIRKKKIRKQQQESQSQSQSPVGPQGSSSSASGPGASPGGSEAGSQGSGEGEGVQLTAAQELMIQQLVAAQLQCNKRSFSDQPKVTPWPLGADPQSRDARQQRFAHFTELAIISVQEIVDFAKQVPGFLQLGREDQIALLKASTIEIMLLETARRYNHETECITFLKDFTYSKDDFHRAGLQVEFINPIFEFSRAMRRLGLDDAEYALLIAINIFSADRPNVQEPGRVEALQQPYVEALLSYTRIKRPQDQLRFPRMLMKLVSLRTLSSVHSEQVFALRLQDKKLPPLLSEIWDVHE
Method in brief: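 After 24 h chemical treatment of transfected HepG2 cells carrying exogenous NR-Gal4 chimeras, reporter mRNA was quantified by fluorescent RT-PCR and capillary electrophoresis; activity taken as increase over DMSO controls.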

[5] = biological target: Hepatocyte nuclear factor 4-alpha (Homo sapiens) (UniProt P41235); assay: ATG_HNF4a_TRANS: Attagene TRANS-FACTORIAL HepG2 Assay for human Hepatocyte Nuclear Factor 4 alpha (HNF4a) (AID 2282982; active = hit-call score of the fitted dose curve at least 0.9, where 1 is the maximum); conditions: HepG2 HNF4a transactivation reporter, mRNA readout
Sequence of Hepatocyte nuclear factor 4-alpha (Homo sapiens) (P41235 whole entry, looked up, the tested form may be a part): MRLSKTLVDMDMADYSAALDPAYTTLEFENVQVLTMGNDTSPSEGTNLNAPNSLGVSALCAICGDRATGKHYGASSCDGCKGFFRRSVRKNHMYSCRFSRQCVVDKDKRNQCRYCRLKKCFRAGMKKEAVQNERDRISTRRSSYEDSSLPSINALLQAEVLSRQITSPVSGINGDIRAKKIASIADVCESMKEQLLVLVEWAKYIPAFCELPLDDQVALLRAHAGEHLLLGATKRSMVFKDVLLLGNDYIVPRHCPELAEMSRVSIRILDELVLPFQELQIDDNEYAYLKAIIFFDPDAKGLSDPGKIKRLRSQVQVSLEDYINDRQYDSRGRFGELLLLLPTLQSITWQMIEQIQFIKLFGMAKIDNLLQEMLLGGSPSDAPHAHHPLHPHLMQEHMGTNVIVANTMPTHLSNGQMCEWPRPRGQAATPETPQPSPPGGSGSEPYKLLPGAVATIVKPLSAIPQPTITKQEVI
Method in brief: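 Activity of an exogenous HNF4a–Gal4 fusion scored as induced GAL4-UAS reporter transcripts after 24 h chemical exposure of transfected human HepG2 cells. Read-out via RT-PCR with 6-FAM labelling and capillary electrophoresis; rise over DMSO baseline.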

[6] = ATG_M_06_TRANS: Attagene TRANS-FACTORIAL HepG2 Assay for M06 Transcription Factor (Internal Marker) (AID 2282983; active = hit-call score of the fitted dose curve at least 0.9, where 1 is the maximum); conditions: HepG2 Attagene TRANS M06 internal marker reporter
Method in brief: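 Background-control reporter readout: after 24 h chemical exposure of transiently transfected HepG2 (GAL4-UAS reporter units), mRNA quantified by RT-PCR with fluorescent labeling and capillary electrophoresis. Gain-of-signal fitting against DMSO baseline.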

[7] = ATG_M_32_TRANS: Attagene TRANS-FACTORIAL HepG2 Assay for M32 Transcription Factor (Internal Marker) (AID 2282984; active = hit-call score of the fitted dose curve at least 0.9, where 1 is the maximum); conditions: HepG2 Attagene TRANS M32 internal marker reporter
Method in brief: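 Internal background reporter in transfected HepG2: after 24 h chemical exposure, RNA reverse-transcribed, reporter cDNA amplified, fluorescently labelled and HpaI-cut, then sized by capillary electrophoresis. Gain of signal fitted against DMSO control.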

[8] = biological target: Nuclear receptor subfamily 4 group A member 2 (Homo sapiens) (UniProt P43354); assay: ATG_NURR1_TRANS: Attagene TRANS-FACTORIAL HepG2 Assay for human Nuclear Receptor Related Protein 1 (NURR1) (AID 2282985; active = hit-call score of the fitted dose curve at least 0.9, where 1 is the maximum); conditions: HepG2 Attagene TRANS reporter, mRNA readout
Sequence of Nuclear receptor subfamily 4 group A member 2 (Homo sapiens) (P43354 whole entry, looked up, the tested form may be a part): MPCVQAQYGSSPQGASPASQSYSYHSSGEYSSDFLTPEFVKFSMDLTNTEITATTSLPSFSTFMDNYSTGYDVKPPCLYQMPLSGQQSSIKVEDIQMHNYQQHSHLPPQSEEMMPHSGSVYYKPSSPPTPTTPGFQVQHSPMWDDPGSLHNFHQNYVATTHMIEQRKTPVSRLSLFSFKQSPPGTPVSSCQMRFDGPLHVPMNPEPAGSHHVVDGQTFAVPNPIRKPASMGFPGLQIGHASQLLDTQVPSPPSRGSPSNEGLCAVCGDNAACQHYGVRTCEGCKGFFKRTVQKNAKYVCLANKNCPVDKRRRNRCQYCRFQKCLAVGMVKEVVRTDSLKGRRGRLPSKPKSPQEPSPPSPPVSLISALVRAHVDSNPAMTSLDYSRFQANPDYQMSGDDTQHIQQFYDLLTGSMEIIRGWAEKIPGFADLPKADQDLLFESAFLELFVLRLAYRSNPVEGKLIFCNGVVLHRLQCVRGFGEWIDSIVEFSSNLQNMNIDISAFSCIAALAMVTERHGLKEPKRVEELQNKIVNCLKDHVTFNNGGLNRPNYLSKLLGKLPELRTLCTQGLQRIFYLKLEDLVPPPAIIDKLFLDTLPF
Method in brief: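 Reporter transcript induction, measured by RT-PCR with fluorescent labelling, HpaI digestion and capillary electrophoresis, after 24 hr dosing of human HepG2 cells transiently expressing an exogenous NR-Gal4 fusion with GAL4-UAS-driven reporters; DMSO as baseline.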

[9] = biological target: Transcriptional activator Myb (Homo sapiens) (UniProt P10242); assay: ATG_Myb_CIS: Attagene CIS-FACTORIAL HepG2 Assay for human Myeloblastosis (Myb) Proto-Oncogene Transcription Factor (AID 2282986); conditions: HepG2 Attagene CIS-FACTORIAL Myb reporter transcription; actives raise or lower the signal
Sequence of Transcriptional activator Myb (Homo sapiens) (P10242 whole entry, looked up): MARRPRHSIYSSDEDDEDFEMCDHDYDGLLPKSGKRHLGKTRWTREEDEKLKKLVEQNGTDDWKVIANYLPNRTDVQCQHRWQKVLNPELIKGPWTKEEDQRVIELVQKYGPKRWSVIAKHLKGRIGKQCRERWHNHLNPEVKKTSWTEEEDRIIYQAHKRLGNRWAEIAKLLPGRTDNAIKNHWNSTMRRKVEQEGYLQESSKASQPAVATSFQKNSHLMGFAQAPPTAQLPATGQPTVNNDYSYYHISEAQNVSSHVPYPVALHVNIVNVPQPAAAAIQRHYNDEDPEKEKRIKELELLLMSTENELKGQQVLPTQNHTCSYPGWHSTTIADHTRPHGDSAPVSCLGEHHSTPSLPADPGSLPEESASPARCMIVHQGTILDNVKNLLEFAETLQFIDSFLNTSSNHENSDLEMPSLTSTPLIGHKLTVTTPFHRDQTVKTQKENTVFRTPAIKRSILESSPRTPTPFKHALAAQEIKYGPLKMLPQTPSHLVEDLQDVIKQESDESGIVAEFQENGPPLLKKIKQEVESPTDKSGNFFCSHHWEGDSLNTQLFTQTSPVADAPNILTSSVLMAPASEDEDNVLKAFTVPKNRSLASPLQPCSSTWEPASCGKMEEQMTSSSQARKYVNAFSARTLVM
Method in brief: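 Reporter transcript levels, quantified by fluorescent RT-PCR and capillary electrophoresis, serve as the read-out. Transfected HepG2 cells carrying cis-promoter reporter units are dosed for 24 hours, and curves are fitted bidirectionally against DMSO controls.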

[10] = biological target: Nuclear respiratory factor 1 (Homo sapiens) (UniProt Q16656); assay: ATG_NRF1_CIS: Attagene CIS-FACTORIAL HepG2 Assay for human Nuclear Respiratory Factor 1 (NRF1) Orphan Gene (AID 2282987); conditions: HepG2 NRF1 cis-element reporter, Attagene multiplex; actives raise or lower the signal
Method in brief: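 Multiplexed cis-reporter assay, HepG2 cells, 24 h treatment. Total RNA → oligo(dT) RT → PCR with reporter-specific primers → 6-FAM primer extension → HpaI cut → CE. Bidirectional fit vs DMSO.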

[11] = ATG_NFI_CIS: Attagene CIS-FACTORIAL HepG2 Assay for human Nuclear Factor I (NFI) (AID 2282989); conditions: HepG2 cis-regulatory reporter, NFI response element transcription; actives raise or lower the signal
Method in brief: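 Transient MRTU transfection of HepG2 → 24 h chemical dosing → total RNA, oligo(dT) RT → PCR, 6-FAM primer extension, HpaI cut → capillary electrophoresis. Endpoint fitted bidirectionally relative to DMSO.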

[12] = biological target: Myc proto-oncogene protein (Homo sapiens) (UniProt P01106); assay: ATG_Myc_CIS: Attagene CIS-FACTORIAL HepG2 Assay for human Myelocytomatosis (Myc) Proto-Oncogene Transcription Factor (AID 2282990); conditions: HepG2, Attagene cis-reporter transcription factor activity; actives raise or lower the signal
Sequence of Myc proto-oncogene protein (Homo sapiens) (P01106 whole entry, looked up): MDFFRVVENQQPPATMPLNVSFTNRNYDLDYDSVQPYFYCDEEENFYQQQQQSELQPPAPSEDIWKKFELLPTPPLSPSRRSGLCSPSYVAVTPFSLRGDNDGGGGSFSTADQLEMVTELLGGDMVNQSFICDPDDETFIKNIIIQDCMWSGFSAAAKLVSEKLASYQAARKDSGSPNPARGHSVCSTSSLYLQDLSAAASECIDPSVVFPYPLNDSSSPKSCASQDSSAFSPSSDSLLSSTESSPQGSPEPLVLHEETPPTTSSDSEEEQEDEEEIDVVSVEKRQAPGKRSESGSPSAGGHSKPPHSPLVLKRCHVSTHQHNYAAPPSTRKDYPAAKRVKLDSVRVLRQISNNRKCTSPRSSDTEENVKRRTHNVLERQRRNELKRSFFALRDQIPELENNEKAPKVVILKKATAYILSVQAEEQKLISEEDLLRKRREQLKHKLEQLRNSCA
Method in brief: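 Cells of the HepG2 human liver line bear multiple cis-driven reporter transcription units. Reporter mRNA after 24 h exposure is reverse-transcribed, amplified, labelled and resolved by capillary electrophoresis, with gain- or loss-of-signal fitting relative to DMSO.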

[13] = ATG_NRF2_ARE_CIS: Attagene CIS-FACTORIAL HepG2 Assay for human Nuclear Factor Erythroid 2 Related Factor 2 (NFR2) response to Antioxidant Response Elements (ARE) (AID 2282992); conditions: HepG2 Attagene ARE/NRF2 reporter, transcription factor activity; actives raise or lower the signal
Method in brief: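 Endogenous transcription factor activity read out as reporter transcript levels (RT-PCR plus capillary electrophoresis, fluorescence) in transiently transfected HepG2 cells. Measured at 24 h after dosing; gain or loss of signal fitted versus DMSO.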

[14] = ATG_Oct_MLP_CIS: Attagene CIS-FACTORIAL HepG2 Assay for human Octamer-Binding Transcription Factor (Oct) (AID 2282993); conditions: HepG2 Attagene cis-factorial Oct reporter, mRNA; actives raise or lower the signal
Method in brief: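 Transient MRTU transfection of HepG2 → 24 h compound treatment → RNA isolation, reverse transcription, PCR → 6-FAM primer extension, HpaI digest → capillary electrophoresis. Activity fitted both directions against DMSO.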

[15] = biological target: Cellular tumor antigen p53 (Homo sapiens) (UniProt P04637); assay: ATG_p53_CIS: Attagene CIS-FACTORIAL HepG2 Assay for human p53 Transcription Factor (AID 2282994); conditions: HepG2 p53 cis-element reporter, Attagene mRNA; actives raise or lower the signal
Sequence of Cellular tumor antigen p53 (Homo sapiens) (P04637 whole entry, looked up): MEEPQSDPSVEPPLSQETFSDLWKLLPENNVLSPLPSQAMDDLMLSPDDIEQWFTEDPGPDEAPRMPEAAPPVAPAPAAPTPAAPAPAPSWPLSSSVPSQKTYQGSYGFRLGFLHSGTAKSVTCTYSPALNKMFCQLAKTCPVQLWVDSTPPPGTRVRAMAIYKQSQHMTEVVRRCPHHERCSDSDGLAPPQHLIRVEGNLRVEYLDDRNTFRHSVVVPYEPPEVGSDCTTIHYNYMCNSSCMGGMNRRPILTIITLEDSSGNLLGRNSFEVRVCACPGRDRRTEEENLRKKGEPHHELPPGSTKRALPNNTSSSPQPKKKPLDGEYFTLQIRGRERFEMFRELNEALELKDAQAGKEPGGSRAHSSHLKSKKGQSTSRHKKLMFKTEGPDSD
Method in brief: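 Endogenous p53 activity read in transiently transfected HepG2 from a cis-element-driven reporter transcript after 24 h exposure. RNA reverse-transcribed, PCR-amplified, fluorescently labelled and sized by capillary electrophoresis; gain or loss fitted against DMSO baseline.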

[16] = BSK_3C_TissueFactor: BioMAP Diversity Plus: 3C Assay for Tissue Factor Biomarker Activity (AID 2282997); conditions: BioMAP 3C HUVEC, tissue factor biomarker readout; actives raise or lower the signal
Method in brief: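 Tissue factor on primary human umbilical vein endothelium was read by ELISA 24 h after dosing, gain or loss relative to DMSO. Cytotoxicity ran alongside via SRB (0.1%, TCA-fixed, 560 nm).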

[17] = BSK_3C_uPAR: BioMAP Diversity Plus: 3C Assay for Urokinase-type plasminogen activator receptor (uPAR) Biomarker Activity (AID 2282998); conditions: BioMAP 3C HUVEC, uPAR biomarker ELISA; actives raise or lower the signal
Method in brief: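 ELISA readout of uPAR on human vascular endothelium (umbilical vein primary cells), taken 24 h after chemical dosing. Increases and decreases are both fitted relative to DMSO vehicle.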

[18] = BSK_3C_VCAM1: BioMAP Diversity Plus: 3C Assay for Vascular cell adhesion molecule 1 (VCAM1) Biomarker Activity (AID 2282999); conditions: BioMAP 3C HUVEC, VCAM1 ELISA, cytokine-stimulated; actives raise or lower the signal
Method in brief: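 Activity fitted in both directions relative to DMSO, with ELISA measurement of the surface marker on primary HUVEC (3C) at 24 h post-treatment; parallel SRB staining (0.1% SRB, TCA-fixed, 560 nm) flagged overt cytotoxicity.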

[19] = BSK_4H_Eotaxin3: BioMAP Diversity Plus: 4H Assay for Eotaxin 3 Biomarker Activity (AID 2283000); conditions: primary human endothelial cells (HUVEC); actives raise or lower the signal
Method in brief: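 Human umbilical vein endothelial cells (BSK_4H system) dosed with test chemical; Eotaxin-3 (CCL26) measured by ELISA 24 h after dosing. Bidirectional curve fitting relative to DMSO negative control as baseline.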

[20] = ATG_NF_kB_CIS: Attagene CIS-FACTORIAL HepG2 Assay for human Nuclear Factor Kappa B (NF-kB) (AID 2282991); conditions: HepG2 Attagene cis-factorial NF-kB reporter mRNA; actives raise or lower the signal
Method in brief: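 Transient MRTU transfection of human HepG2 liver cells → 24 h chemical exposure → total RNA, oligo(dT) RT → PCR, 6-FAM primer extension, HpaI digest 2 h 37 C → CE fragment analysis. Bidirectional fitting, DMSO negative control.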

Measured: AC50

CCCCOC(=O)c1ccc(O)cc1
active: [2] 66.1 µM | [8] 100 µM | [9] 162 µM | [10] 100 µM | [11] 100 µM | [12] 100 µM | [13] 100 µM and 26.2 µM | [14] 116 µM | [16] 7.85 µM
inactive: [1] | [2] | [3] | [4] | [5] | [6] | [7] | [8] | [9] | [10] | [11] | [12] | [13] | [14] | [15] | [17] | [18] | [19]

CCCCCCCCOC(=O)c1cc(O)c(O)c(O)c1
active: [2] 43 µM | [3] 52.2 µM | [13] 5.96 µM | [16] 20 µM | [17] 36.3 µM | [18] 32.5 µM | [19] 17.3 µM
not listed: [8]
inactive: all other assays above

CN1C(=O)N(c2ccccc2Br)Cc2cnc(Nc3ccc4c(c3)OCC(CO)O4)nc21 (stereo not given)
inactive: [1] | [2] | [7] | [9] | [10] | [11] | [20] | [13]
active: [12] 2.93 µM | [14] 9.54 µM | [15] 0.0368 µM | [17] 10.7 µM | [18] 33.6 µM | [19] 9.49 µM
